This passage reports binding signal results from paper PMC10668032, “Altered binding affinity of SIX1-Q177R correlates with enhanced WNT5A and WNT pathway effector expression in Wilms tumor”.

In all, about 33,000 sequences were measured (“e-score”: median about -0.053, highest 2% from about 0.38 on). The sample as a whole holds a higher share of the highest values than the screen did.

This test concerns the target T1, SIX1 homeodomain (reference allele) (human, UniProt Q15475 108-198).
T1 sequence: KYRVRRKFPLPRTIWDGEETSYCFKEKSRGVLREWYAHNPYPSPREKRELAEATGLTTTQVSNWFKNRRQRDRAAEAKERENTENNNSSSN
Put plainly: universal protein binding microarray; Universal all-10-mer PBM (8x60K, AMADID 030236), 300 nM GST-tagged protein, Alexa Fluor 488 anti-GST; buffer, salt, pH and temperature not stated (as in Berger); high values mean tight binding. Conditions: protein: ivt; tags: N-terminal GST; dsDNA, one strand shown. The method in brief: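 GST-tagged homeodomains were made by in vitro transcription/translation and quantified by anti-GST western blot against a recombinant GST standard curve. They were applied in duplicate at 300 nM final concentration to universal 'all 10-mer' protein binding microarrays (8×60K format). Binding was quantified as 8-mer E-scores with the Universal PBM Analysis Suite.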
For the sequence CCCATCTC, the binding signal worked out at 0.292 ± 0.0209 E-score.
The figure for CTAATCTC is 0.175 ± 0.0194 E-score; for ATCATTTG it is 0.244 ± 0.0909 E-score.
The figure for GATGGGTA is 0.223 ± 0.0133 E-score; for CGGATCAC it is 0.463 ± 0.00697 E-score.
The figure for AGTATACT is 0.219 ± 0.0526 E-score; for ATATCGGG it is 0.4018 ± 0.00171 E-score.
Turning to AAGATCAC, the binding signal worked out at 0.239 ± 0.0239 E-score.
The figure for ATATGTAC is 0.244 ± 0.0293 E-score; for CCTATCGC it is 0.29 ± 0.0221 E-score.
Consider GCTGACAC, for which the binding signal was 0.246 ± 0.0761 E-score.
In the case of ATATGGAT, the binding signal came to 0.371 ± 0.00838 E-score.
For GTCTACAC, the binding signal was 0.152 ± 0.0214 E-score.
The figure for ATCAACAG is 0.209 ± 0.0732 E-score; for AAGGTGAT it is 0.1945 ± 0.00188 E-score; for GCCATATA it is 0.215 ± 0.0356 E-score.
For ACTAATCT, the binding signal stood at 0.192 ± 0.0141 E-score.
The figure for GTGTCAAC is 0.287 ± 0.0231 E-score; for GGATCTCA it is 0.298 ± 0.0172 E-score; for GATATCGA it is 0.42 ± 0.0378 E-score.
The figure for CGCGTATA is 0.232 ± 0.0592 E-score; for AATACACC it is 0.336 ± 0.00415 E-score; for AGAATATC it is 0.283 ± 0.121 E-score.
For GATCACTA, the binding signal was 0.371 ± 0.0113 E-score.
The figure for GATACACC is 0.469 ± 0.00523 E-score; for AAGTATCC it is 0.388 ± 0.0363 E-score.
The figure for AAATCCGG is 0.244 ± 0.0271 E-score; for GCATATGA it is 0.167 ± 0.0211 E-score; for AGGGATAG it is 0.27 ± 0.0085 E-score.
Take GATCAGAC: the binding signal amounted to 0.249 ± 0.0505 E-score.
As to GATAGGCC, the binding signal came to 0.209 ± 0.0213 E-score.
The figure for GATCCAGC is 0.265 ± 0.0768 E-score.
The figure for ATCAAGCG is 0.228 ± 0.0527 E-score; for ATCAGTAC it is 0.2244 ± 0.00203 E-score.
With AGGGATAC, the binding signal was 0.4148 ± 0.000559 E-score.
ACATACCG: the binding signal was 0.162 ± 0.0512 E-score.
On to GCCGATCA, for which the binding signal worked out at 0.229 ± 0.0129 E-score.
The figure for CGAGATCC is 0.325 ± 0.0133 E-score; for TATCGATA it is 0.342 ± 0.0612 E-score; for ATCGGGCC it is 0.188 ± 0.0382 E-score.
The figure for GACGATCC is 0.387 ± 0.0391 E-score; for ATGATGCC it is 0.157 ± 0.00805 E-score; for ATATCACA it is 0.432 ± 0.0476 E-score.
The figure for AAGATACT is 0.295 ± 0.0825 E-score; for ATCGAGCG it is 0.156 ± 0.0113 E-score; for GTATTAAC it is 0.272 ± 0.0619 E-score.
Regarding AGTTATCG, the binding signal came to 0.19 ± 0.0243 E-score.
Take ATGTATCA: the binding signal came out at 0.448 ± 0.011 E-score.
The figure for AGATCAAT is 0.3827 ± 0.00302 E-score; for GGGTGTGA it is 0.158 ± 0.0496 E-score; for TATATATA it is 0.344 ± 0.0349 E-score.
The figure for GACACACC is 0.165 ± 0.101 E-score.
In the case of GGCGGATA, the binding signal was 0.403 ± 0.0134 E-score.
Take CGATCAGA: the binding signal stood at 0.192 ± 0.0121 E-score.
The figure for CGGATCGC is 0.395 ± 0.05 E-score; for ACCGATCC it is 0.382 ± 0.0237 E-score; for AGTCGGAT it is 0.296 ± 0.0281 E-score.
Turning to ATATAGTA, the binding signal was found to be 0.304 ± 0.0257 E-score.
The figure for ACTATCCT is 0.318 ± 0.0157 E-score; for CACTGATC it is 0.284 ± 0.00727 E-score.
The figure for AACCTATC is 0.246 ± 0.0031 E-score.
The figure for ATTATATG is 0.182 ± 0.0439 E-score; for ATACGCAC it is 0.254 ± 0.00836 E-score; for CCATATCG it is 0.4544 ± 0.00281 E-score.
In the case of CGGTATAA, the binding signal was found to be 0.294 ± 0.0192 E-score.
With CAGTAGTA, the binding signal turned out to be 0.154 ± 0.00593 E-score.
The figure for GTATATAC is 0.316 ± 0.0323 E-score.
Regarding ATATGCGC, the binding signal is 0.27 ± 0.0371 E-score.
Regarding AGATCGGA, the binding signal turned out to be 0.255 ± 0.00445 E-score.
The figure for AATATGCG is 0.171 ± 0.0476 E-score; for ACACCGCT it is 0.224 ± 0.00469 E-score; for TCTATACA it is 0.243 ± 0.0131 E-score.
The figure for ATATCGCG is 0.422 ± 0.0273 E-score; for GATCGATA it is 0.408 ± 0.0108 E-score; for ACACCTAT it is 0.26 ± 0.021 E-score.
The figure for ATCACACA is 0.266 ± 0.0227 E-score.
Take AAAGGTAT: the binding signal is 0.337 ± 0.087 E-score.
The figure for ACTATCCC is 0.294 ± 0.0143 E-score.
The figure for CACTGATA is 0.404 ± 0.0311 E-score; for CATACAGA it is 0.196 ± 0.0391 E-score; for AGATATAC it is 0.38 ± 0.0393 E-score.
On to GGATTAAA, for which the binding signal turned out to be 0.231 ± 0.111 E-score.
The figure for AGGGGTAT is 0.451 ± 0.0124 E-score; for ATCGAAGA it is 0.293 ± 0.0315 E-score.
The figure for ATATAGCA is 0.248 ± 0.0375 E-score; for GCATAATA it is 0.187 E-score; for CCGACACC it is 0.438 ± 0.013 E-score.
